Read-out in assay [1]: urokinase plasminogen activator (uPA), PLAU (gene 5328)
Nature of the assay: BSK_KF3CT_uPA: BioMAP Diversity Plus: KF3CT Assay for urokinase plasminogen activator (uPA) Biomarker Activity (AID 2283075). As to conditions: primary human keratinocytes with fibroblasts; actives raise or lower the signal. In a few lines: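 ELISA readout of uPA, analyzed for signal gain or loss relative to DMSO, from a human primary keratinocyte–foreskin fibroblast co-culture measured 24 h after chemical treatment.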

Read-out in assay [2]: CD40, CD40 (gene 958)
The assay is described as follows: BSK_LPS_CD40: BioMAP Diversity Plus: LPS Assay for CD40 Biomarker Activity (AID 2283076). To be noted: primary human HUVEC with PBMC; actives raise or lower the signal. In a few lines:
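Primary human umbilical vein endothelial cells co-cultured with peripheral blood mononuclear cells, LPS-stimulated, were dosed with chemical and read 24 h later. CD40 levels were measured by ELISA and fitted bidirectionally against DMSO as negative control and baseline.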

Read-out in assay [3]: E-selectin (Homo sapiens) (UniProt P16581)
The assay is described as follows: BSK_LPS_Eselectin: BioMAP Diversity Plus: LPS Assay for Eselectin Biomarker Activity (AID 2283077). As to conditions: primary human HUVEC with PBMC; actives raise or lower the signal. In a few lines:
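Human umbilical vein endothelial cells co-cultured with peripheral blood mononuclear cells under LPS stimulation; E-selectin measured by ELISA 24 h after chemical dosing. Activity fitted bidirectionally against DMSO as negative control and baseline.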

Read-out in assay [4]: Interleukin-8 (IL8), CXCL8 (gene 3576)
Nature of the assay: BSK_LPS_IL8: BioMAP Diversity Plus: LPS Assay for Interleukin-8 (IL8) Biomarker Activity (AID 2283078). As to conditions: primary human HUVEC with PBMC; actives raise or lower the signal. Summed up:
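Human umbilical vein endothelial cells co-cultured with PBMC were stimulated with LPS; IL-8 levels were measured by ELISA 24 h after chemical dosing. Activity was fitted bidirectionally against DMSO as negative control and baseline.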

Assay [5] is described as follows: BSK_LPS_SRB: Viability Assessment in the BioMAP Diversity Plus: LPS Assay (AID 2283079).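 Also: total protein by sulforhodamine B absorbance as a cytotoxicity measure; measured one day after compound addition; fitted in both directions against DMSO so loss or gain of signal counts.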 As to conditions: primary human HUVEC with PBMC. In a few lines: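 Human umbilical vein endothelial cells co-cultured with PBMC (LPS system) were dosed for 24 h. Total protein was stained with 0.1% sulforhodamine B after 10% TCA fixation, read at 560 nm, and fitted bidirectionally against DMSO baseline.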

Read-out in assay [6]: Interleukin-1 alpha (IL1a), IL1A (gene 3552)
Nature of the assay: BSK_LPS_IL1a: BioMAP Diversity Plus: LPS Assay for Interleukin-1 alpha (IL1a) Biomarker Activity (AID 2283080). As to conditions: primary human HUVEC with PBMC; actives raise or lower the signal. Summed up: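 Human umbilical vein endothelial cells co-cultured with peripheral blood mononuclear cells were LPS-stimulated and exposed to test chemicals for 24 h. IL-1 alpha was quantified by ELISA, with bidirectional curve fitting against DMSO as the negative control and baseline.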

Read-out in assay [7]: Monocyte Chemoattractant Protein-1 (MCP1), CCL2 (gene 6347)
Nature of the assay: BSK_LPS_MCP1: BioMAP Diversity Plus: LPS Assay for Monocyte Chemoattractant Protein-1 (MCP1) Biomarker Activity (AID 2283081).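 As to AC50: co-culture stimulated with LPS; secreted MCP-1 protein quantified by ELISA in culture supernatant.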 As to conditions: primary human HUVEC with PBMC; actives raise or lower the signal. Summed up: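 HUVEC plus PBMC co-culture (human primary cells, LPS system) exposed to test chemical for 24 h; MCP-1 measured by ELISA. Bidirectional curve fitting against DMSO baseline; parallel SRB total-protein staining flags overt cytotoxicity.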

The nature of assay [8]: BSK_LPS_PGE2: BioMAP Diversity Plus: LPS Assay for Prostaglandin E2 (PGE2) Biomarker Activity (AID 2283082).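 As to AC50: secreted prostaglandin E2 measured by ELISA in LPS-stimulated co-culture.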 To be noted: primary human HUVEC with PBMC; actives raise or lower the signal. In a few lines: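 LPS-activated HUVEC/PBMC co-culture; cmpd dosed, 24 h; PGE2 by ELISA; bidirectional fit vs DMSO; SRB (0.1%, TCA-fixed, 560 nm) in parallel plates for overt cytotox.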
Read-out in assay [9]: Tissue Factor, F3 (gene 2152)
The assay is described as follows: BSK_LPS_TissueFactor: BioMAP Diversity Plus: LPS Assay for Tissue Factor Biomarker Activity (AID 2283084). As to conditions: primary human HUVEC with PBMC; actives raise or lower the signal. In a few lines:
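Human umbilical vein endothelial cells co-cultured with peripheral blood mononuclear cells were dosed and stimulated with LPS. Cell-surface CD142 was quantified by ELISA at 24 h. Activity was fitted bidirectionally against DMSO baseline.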

Read-out in assay [10]: Tumor necrosis factor (Homo sapiens) (UniProt P01375)
The assay is described as follows: BSK_LPS_TNFa: BioMAP Diversity Plus: LPS Assay for Tumour Necrosis Factor alpha (TNFa) Biomarker Activity (AID 2283085). As to conditions: primary human HUVEC with PBMC; actives raise or lower the signal. Summed up: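 Read-out is ELISA of TNFa in primary human endothelial cell–PBMC co-cultures at 24 h after compound. Activity in either direction was fitted against DMSO.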

Read-out in assay [11]: Vascular cell adhesion molecule 1 (VCAM1), VCAM1 (gene 7412)
Nature of the assay: BSK_LPS_VCAM1: BioMAP Diversity Plus: LPS Assay for Vascular cell adhesion molecule 1 (VCAM1) Biomarker Activity (AID 2283086). As to conditions: primary human HUVEC with PBMC; actives raise or lower the signal. In a few lines:
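HUVEC + PBMC co-culture, LPS system; compound 24 h; VCAM-1 by ELISA; bidirectional fit vs DMSO control; parallel SRB (0.1%, TCA-fixed, 560 nm) for cytotoxicity.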

Read-out in a further assay: CD38, CD38 (gene 952)
Nature of the assay: BSK_SAg_CD38: BioMAP Diversity Plus: SAg Assay for CD38 Biomarker Activity (AID 2283087). To be noted: primary human HUVEC with PBMC; actives raise or lower the signal. In a few lines:
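Human HUVEC plus PBMC co-culture stimulated with superantigen; CD38 measured by ELISA 24 h after chemical dosing. Fluorescence read-out, bidirectional fit against DMSO; cytotoxicity tracked in parallel by SRB and Alamar Blue.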

Read-out in assay [12]: CD40, CD40 (gene 958)
Nature of the assay: BSK_SAg_CD40: BioMAP Diversity Plus: SAg Assay for CD40 Biomarker Activity (AID 2283088). As to conditions: primary human HUVEC with PBMC; actives raise or lower the signal. In a few lines: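 Human umbilical vein endothelial cells co-cultured with PBMC; CD40 levels measured by ELISA with fluorescence read-out 24 h after chemical dosing. Gain or loss of signal fitted bidirectionally against DMSO baseline.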

Read-out in the next assay: CD69, CD69 (gene 969)
Nature of the assay: BSK_SAg_CD69: BioMAP Diversity Plus: SAg Assay for CD69 Biomarker Activity (AID 2283089).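 As to AC50: cell surface CD69 protein quantified by ELISA with fluorescence detection.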 To be noted: primary human HUVEC with PBMC; actives raise or lower the signal. In a few lines: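 Endothelial/PBMC co-culture; chemical added; 24 h incubation; CD69 ELISA with fluorescence detection; bidirectional fit vs DMSO.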

Read-out in assay [13]: Monocyte Chemoattractant Protein-1 (MCP1), CCL2 (gene 6347)
The assay is described as follows: BSK_SAg_MCP1: BioMAP Diversity Plus: SAg Assay for Monocyte Chemoattractant Protein-1 (MCP1) Biomarker Activity (AID 2283090). As to conditions: primary human HUVEC with PBMC; actives raise or lower the signal. Summed up:
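MCP-1 levels in the endothelial–PBMC SAg co-culture were quantified by ELISA at 24 h post-dosing; both increases and decreases versus DMSO scored. Cytotoxicity monitored by SRB total protein in parallel cultures.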

Read-out in assay [14]: E-selectin (Homo sapiens) (UniProt P16581)
The assay is described as follows: BSK_SAg_Eselectin: BioMAP Diversity Plus: SAg Assay for Eselectin Biomarker Activity (AID 2283091). As to conditions: primary human HUVEC with PBMC; actives raise or lower the signal. In a few lines:
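HUVEC co-cultured with PBMC, compound dosed then read at 24 h; E-selectin measured by ELISA. Activity fitted bidirectionally against DMSO as negative control and baseline.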

Read-out in assay [15]: Monokine induced gamma interferon (MIG), CXCL9 (gene 4283)
The assay is described as follows: BSK_SAg_MIG: BioMAP Diversity Plus: SAg Assay for Monokine induced gamma interferon (MIG) Biomarker Activity (AID 2283092). As to conditions: primary human HUVEC with PBMC; actives raise or lower the signal. Summed up:
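Measures CXCL9 protein by ELISA in a human vascular primary-cell co-culture (umbilical vein endothelium with PBMC) 24 h after chemical addition. Activity is scored up or down from the DMSO control.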

Assay [16] is described as follows: BSK_SAg_PBMCCytotoxicity: PBMC Cytotoxicity Assessment in the BioMAP Diversity Plus: SAg Assay (AID 2283093).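 Also: PBMC viability measured as Alamar Blue reduction fluorescence at 546/580 nm; fitted both ways against DMSO so a hit may be loss or gain of signal.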 To be noted: primary human HUVEC with PBMC. In a few lines: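 Compound added to 75,000 PBMC/well for 1 h; SEB and TSST-1 then added at 20 ng/mL final each; 90 h incubation; Alamar Blue 6 h; read 546/580 nm ex/em. Activity fitted bidirectionally relative to DMSO baseline.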

Read-out in assay [17]: Interleukin-8 (IL8), CXCL8 (gene 3576)
Nature of the assay: BSK_SAg_IL8: BioMAP Diversity Plus: SAg Assay for Interleukin-8 (IL8) Biomarker Activity (AID 2283094). To be noted: primary human HUVEC with PBMC; actives raise or lower the signal. In a few lines:
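ELISA read-out of IL-8 in a primary human vascular co-culture (umbilical vein endothelium plus PBMC), taken 24 h after compound addition. Values derive from bidirectional fits against DMSO negative controls.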

Read-out in assay [18]: Macrophage colony-stimulating factor (MCSF), CSF1 (gene 1435)
Nature of the assay: BSK_LPS_MCSF: BioMAP Diversity Plus: LPS Assay for Macrophage colony-stimulating factor (MCSF) Biomarker Activity (AID 2283083). As to conditions: primary human HUVEC with PBMC; actives raise or lower the signal. Summed up: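 Human umbilical vein endothelial cells co-cultured with peripheral blood mononuclear cells were exposed to compound for 24 h. M-CSF levels were measured by ELISA, and bidirectional curve fitting used DMSO as the negative control and baseline.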

Structures are written as SMILES. Activity calls are given as the source filed them. The calls were made as follows: active = hit-call score of the fitted dose curve at least 0.9, where 1 is the maximum; inactive = score below 0.9.

Chain of Tumor necrosis factor (Homo sapiens) (P01375 whole entry, looked up): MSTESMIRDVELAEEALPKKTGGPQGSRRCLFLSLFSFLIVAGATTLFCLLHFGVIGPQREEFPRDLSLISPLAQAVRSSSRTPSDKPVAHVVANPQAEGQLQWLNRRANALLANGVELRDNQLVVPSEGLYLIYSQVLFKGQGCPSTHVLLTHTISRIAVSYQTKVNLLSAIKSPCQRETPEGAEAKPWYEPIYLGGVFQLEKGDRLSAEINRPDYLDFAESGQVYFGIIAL
Chain of E-selectin (Homo sapiens) (P16581 whole entry, looked up): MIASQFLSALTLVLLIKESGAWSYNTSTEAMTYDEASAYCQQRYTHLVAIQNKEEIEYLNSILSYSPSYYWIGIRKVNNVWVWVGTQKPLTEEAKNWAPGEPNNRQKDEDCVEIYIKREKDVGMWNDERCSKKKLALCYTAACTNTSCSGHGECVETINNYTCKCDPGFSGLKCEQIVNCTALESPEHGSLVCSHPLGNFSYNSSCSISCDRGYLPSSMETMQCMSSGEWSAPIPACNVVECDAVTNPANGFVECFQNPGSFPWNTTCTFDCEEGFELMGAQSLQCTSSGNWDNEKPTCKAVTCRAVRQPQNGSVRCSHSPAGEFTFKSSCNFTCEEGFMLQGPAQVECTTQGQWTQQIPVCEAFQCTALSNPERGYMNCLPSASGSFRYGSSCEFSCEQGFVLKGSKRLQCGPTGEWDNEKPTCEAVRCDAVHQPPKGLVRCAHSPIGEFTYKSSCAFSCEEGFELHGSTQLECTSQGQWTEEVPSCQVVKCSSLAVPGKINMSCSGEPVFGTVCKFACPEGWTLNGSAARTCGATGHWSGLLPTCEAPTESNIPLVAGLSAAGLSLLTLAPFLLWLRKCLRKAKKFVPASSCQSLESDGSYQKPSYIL

In the case of `Cc1cc(Cc2ccc(N)c(C)c2)ccc1N`, the outcome is “inactive” in [1]; “inactive” with CD40, CD40 (gene 958) [2]; “inactive” in assay [3]; “inactive” in assay [4]; “inactive” in [5]; “inactive” in [6]. For the same molecule, the outcome is “inactive” in assay [7]; “inactive” in assay [8]; “inactive” in assay [9]; “inactive” in assay [10]; “inactive” in assay [11]; “inactive” with CD38, CD38 (gene 952). In addition, the outcome in the assay with CD40, CD40 (gene 958) [12] is “inactive”; with CD69, CD69 (gene 969), “inactive”; in assay [13] it was “inactive”; in assay [15] it was “inactive”; in assay [16], “inactive”; in assay [17], “inactive”. Further, in [14], the AC50 is 5.1 µM (active).
For the molecule `CC(=O)[C@@]1(O)CC[C@H]2[C@@H]3CCC4=CC(=O)CC[C@]4(C)[C@H]3CC[C@@]21C`, the outcome in assay [1] is “inactive”; in the assay with CD40, CD40 (gene 958) [2], “inactive”; in assay [3] it was “inactive”; in [4], “inactive”; in [5], “inactive”; in assay [6], “inactive”. Also, the outcome in [7] was “inactive”; in assay [8] it was “inactive”; in [18], “inactive”; in assay [10], “inactive”; in assay [11], “inactive”; with CD38, CD38 (gene 952), “inactive”. Further, the outcome with CD40, CD40 (gene 958) [12] is “inactive”; with CD69, CD69 (gene 969), “inactive”; in assay [13], “inactive”; in assay [14], “inactive”; in [15] it was “inactive”; in assay [17] it was “inactive”.
Regarding `Oc1ccc(O)cc1`, the outcome in [1] was “inactive”; with CD40, CD40 (gene 958) [2] it was “inactive”; in [5] it was “inactive”; in assay [9] it was “inactive”; in assay [13], “inactive”; in assay [15], “inactive”. For the same molecule, the result in [17] was inactive. Further, the AC50 in [3] is 26.2 µM (active); in [6] it was 8.51 µM (active); in [7] it was 25.8 µM (active); in [8], 30 µM (active); in [18] it was 9.78 µM (active); in [10] it was 28.9 µM (active). The AC50 in assay [11] is 20 µM (active); in the assay with CD38, CD38 (gene 952) it was 36.5 µM (active); with CD40, CD40 (gene 958) [12], 11.4 µM (active); with CD69, CD69 (gene 969) it was 20 µM (active); in assay [14], 23.9 µM (active).

By AC50 is commonly meant the concentration giving half of the maximal activity seen.

The values are drawn from PubChem BioAssay (EPA / NIEHS).
